Pol iota inh – qHTS for Inhibitors of Polymerase Iota | DNA polymerase iota (Homo sapiens), Q9UNA4 | Pol iota fluorescent replication assay, 10 min | Potency, µM (series often up to 115 µM), inactives show at the highest dose activity, negative = inhibition, actives largely listed as inhibitors | 390,000 compounds, 1% hits; also: potency is read from the fitted curve at half-maximal effect
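Fluorescent replication assay read twice, at 0 min and 10 min after adding 50 nM (final) substrate. Enzyme (10 nM) and compounds were first incubated 15 min at room temperature; enzyme-free buffer wells were negative controls.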
PI5P4Ka inh – qHTS for Inhibitors of phosphatidylinositol 5-phosphate 4-kinase (PI5P4K); Phosphatidylinositol 5-phosphate 4-kinase type-2 alpha (Homo sapiens), P48426; max response, %; PI5P4Kalpha enzyme, ADP-Glo luminescence, 60 min; active compounds read low; 330,000 compounds, 1.2% hits; active = max response of -50% or lower; inconclusive = between -30% and -50%; inactive = -30% or higher; also: value at the top dose of about 77 µM; % is scaled to controls: 0 for no effect and ±100 for the full control effect
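ADP-Glo luminescence end-point read after a 60 min room-temperature kinase reaction of PI5P4Kalpha plus substrate, initiated with ATP at 5 microM final. Buffer: 0.038 M HEPES pH 7.4, EGTA, 0.1% CHAPS, 5% DMSO.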
PI4K2A inh – qHTS for small molecular inhibitors of PI4K2A | Phosphatidylinositol 4-kinase type 2-alpha (Homo sapiens), Q9BTU6 | purified PI4K2A, ADP-Glo luminescence, 1 h; active compounds read low | activity change, negative = inhibition, % at 76.9 µM | 420,000 compounds, 0.13% hits | AID 1346378, 2018; in the data active = activity change below about -50%; inconclusive = mostly about -30% to -49%;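 also: -100% = wells without enzyme as full effect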
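PI4K2A activity was measured by ADP-Glo luminescence: enzyme (4 ug/mL stock) and phosphatidylinositol (1.2 mM stock) in Tris pH 7.5/MgCl2/EGTA/Triton X-100 buffer were reacted with ATP (300 microM stock) for one hour at ambient temperature.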
Pol eta inh – qHTS for Inhibitors of Polymerase Eta; DNA polymerase eta (Homo sapiens), Q9Y253; recombinant Pol eta, fluorescent DNA replication assay; Potency, µM (doses to about 114 µM), without a hit: at the top dose activity change, negative = inhibition, hits mostly inhibitors; 390,000 compounds, 1.2% hits; AID 588591, 2011; also: potency is read from the fitted curve at half-maximal effect; % is scaled to controls: 0 for no effect and ±100 for the full control effect
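Fluorescent replication assay: 50 nM final substrate added after a 15 min room-temperature compound preincubation with 10 nM enzyme. Signal taken at 0 min and again at 10 min.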
Pol beta inh-1 – qHTS Assay for Inhibitors of DNA Polymerase Beta; Pol beta primer extension/strand displacement, fluorescence kinetic; 340,000 compounds, 1.3% hits; Potency, µM (series often up to 114 µM), without a hit: at the highest dose activity change, negative = inhibition, most hits filed as inhibitors; P06746; also: potency is read from the fitted curve at half-maximal effect; % is scaled to controls: 0 for no effect and ±100 for the full control effect
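Enzyme-only controls used 10 nM Pol beta; buffer lacking enzyme served as negative control. Compound preincubated 15 min, then 50 nM substrate added; 0 and 10 min reads at room temperature.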
Pol kappa inh – qHTS for Inhibitors of Polymerase Kappa. 400,000 compounds, 0.53% hits. Potency, µM (doses to about 107 µM), for inactives: top-dose activity, negative = inhibition, hits mostly inhibitors. DNA polymerase kappa (Homo sapiens), Q9UBT6. AID 588579, 2011. purified Pol kappa, fluorescent DNA synthesis assay, 10 min; also: potency is read from the fitted curve at half-maximal effect; % is scaled to controls: 0 for no effect and ±100 for the full control effect
Target sequence (Q9UBT6 whole entry, looked up): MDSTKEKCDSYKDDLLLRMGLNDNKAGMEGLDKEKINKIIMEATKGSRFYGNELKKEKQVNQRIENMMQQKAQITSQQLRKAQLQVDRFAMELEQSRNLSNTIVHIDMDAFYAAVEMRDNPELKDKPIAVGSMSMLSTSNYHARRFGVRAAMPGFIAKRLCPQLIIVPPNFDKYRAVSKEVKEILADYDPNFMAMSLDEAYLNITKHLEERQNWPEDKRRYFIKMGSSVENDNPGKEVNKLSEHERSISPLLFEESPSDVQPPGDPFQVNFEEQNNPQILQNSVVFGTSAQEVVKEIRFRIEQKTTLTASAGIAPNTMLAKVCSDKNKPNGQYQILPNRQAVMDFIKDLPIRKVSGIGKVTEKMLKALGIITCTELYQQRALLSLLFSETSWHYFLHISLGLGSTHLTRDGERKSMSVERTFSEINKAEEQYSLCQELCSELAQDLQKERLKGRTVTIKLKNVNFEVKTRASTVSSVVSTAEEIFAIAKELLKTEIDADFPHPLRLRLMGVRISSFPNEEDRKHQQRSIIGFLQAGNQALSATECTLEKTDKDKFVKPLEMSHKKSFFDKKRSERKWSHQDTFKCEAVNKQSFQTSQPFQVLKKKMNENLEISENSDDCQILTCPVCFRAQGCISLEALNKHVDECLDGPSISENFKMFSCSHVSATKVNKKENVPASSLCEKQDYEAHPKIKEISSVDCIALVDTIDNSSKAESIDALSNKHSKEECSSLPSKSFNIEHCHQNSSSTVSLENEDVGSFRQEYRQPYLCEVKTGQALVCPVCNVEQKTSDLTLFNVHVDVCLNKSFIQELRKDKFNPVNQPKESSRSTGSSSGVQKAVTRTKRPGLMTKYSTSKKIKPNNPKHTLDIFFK
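Enzyme at 10 nM met test compounds for 15 min at room temperature. Substrate addition (50 nM final) began the reaction, which was monitored by fluorescence at 0 and 10 min.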
Pol beta inh-2 – Inhibitors of DNA Polymerase Beta: Hit validation; AID 540280, 2011; Pol beta primer extension/strand displacement, fluorescence kinetic; 250 compounds, 87% hits; Potency, µM, hits mostly inhibitors; shares compounds with Pol beta inh-1; calls by dose curve; also: potency is read from the fitted curve at half-maximal effect
Klenow counter – Inhibitors of DNA Polymerase Beta: Hit Validation in Klenow Fragment Assay; shares compounds with Pol beta inh-1; Klenow exo- polymerase counter-screen, fluorescent DNA substrate; activity change, negative = inhibition, % at 57.1 µM; 250 tested, under 10 active
HIV RT inh – Inhibitors of DNA Polymerase Beta: Hit Validation in HIV-RT Assay | shares compounds with Pol beta inh-1 | HIV-1 RT polymerase activity, counter-screen | activity % (negative = inhibition, positive = activation), % at 57.1 µM | 250 tested, under 10 active | AID 540301, 2011
BAZ2B inh – qHTS Assay for Inhibitors of BAZ2B: Hit Validation; Potency, µM, most hits filed as inhibitors; AlphaScreen BAZ2B / biotin-H3K14Ac peptide displacement; shares compounds with Pol kappa inh; 25 compounds, 100% hits; calls by dose curve
BAZ2B bead ctr – qHTS Assay for Inhibitors of BAZ2B: Hit Validation in AlphaScreen Counterscreen; shares compounds with Pol kappa inh; AlphaScreen biotin-His6 peptide bead counterscreen, signal decrease; Potency, µM (top dose mostly 57.1 µM), inactives show at the top dose activity change, negative = inhibition, most hits filed as inhibitors; 25 tested, under 10 active;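 active = clear concentration-dependent signal drop in the bead assay lacking the target, so a primary-screen artifact; inconclusive = weak, partial or single-dose response; inactive = no response, so a real primary hit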
TbPGK inh – qHTS for inhibitors of Phosphogylcerate Kinase: Hit Validation Screen. shares compounds with Pol kappa inh. TbPGK coupled GAPDH assay, Kinase-Glo luminescence. Potency, µM (top dose mostly 57.5 µM), for the others: top-dose activity change, negative = inhibition, hits mostly inhibitors. 500 compounds, 79% hits. AID 686980, 2013; also: potency is read from the fitted curve at half-maximal effect; % is scaled to controls: 0 for no effect and ±100 for the full control effect; nearly all actives have a fitted effect of over 65% in size
* hit, by the source's call; i = inactive; u = inconclusive; x = no result given; ! = not confirmed by another sample; [ ] = dose if it differs, or a comment. Most compounds without a hit are left out; they make up all but 2.8% or so of the library. Unless noted, calls follow the shape of the dose curve; as a rule, active = well fitted curve in the direction sought with a large enough effect; inconclusive = small, poorly fitted or top-dose-only effect, or another doubt; inactive = no such curve, though single readings can be large; an effect the other way counts as inactive or inconclusive.

SMILES	Pol iota inh	PI5P4Ka inh	PI4K2A inh	Pol eta inh	Pol beta inh-1	Pol kappa inh	others
O=C1NC(=S)NC(=O)C1=Cc1ccc(Br)s1	u	-85*	-18	22µM*	9%	u
O=C1NC(=O)C(=Cc2cccs2)C(=O)N1	u	-19	-25	-11%	x	-10%
CCOCCOC(C)=O	x	x	i	x	x	x
O=C(CO)C(O)C(O)C(O)CO (stereo unspecified)	-4%	u	5	0%	x	-9%
C=CCn1c(O)c(C=NCCCn2ccnc2)c(=O)[nH]c1=O	36%	-1	11	-7%	0.32µM*	-3%
CC1=CC(=O)c2c(O)cccc2C1=O	x	x	x	x	x	10µM*!
C[N+]1([O-])[C@@H]2CC(OC(=O)[C@H](CO)c3ccccc3)C[C@H]1[C@@H]1O[C@@H]12 (stereo partly specified)	14%	-59*	5	-18%	x	0%
O=C1OC(c2cc(I)c(O)c(I)c2)(c2cc(I)c(O)c(I)c2)c2ccccc21	x	x	x	x	x	3.5µM*
CCCCn1c(O)c(C=NCCCn2ccnc2)c(=O)[nH]c1=O	1%	-7	12	-1%	6%	-12%
C[N+]1([O-])[C@H]2CC[C@H]1CC(OC(=O)[C@@H](CO)c1ccccc1)C2 (stereo partly specified)	x	x	x	x	x	-15%[60.1 µM]
O=C(CCl)c1ccc(Oc2ccc(C(=O)CCl)cc2)cc1	x	x	x	x	x	-9%[19.4 µM]
Cc1ccccc1N1C(=O)NC(=O)/C(=C/c2ccc(N3CCOCC3)o2)C1=O	-19%	-7	-5	-8%	u	-4%
CCNN	x	x	x	x	x	19%[60.1 µM]
COc1cc(CC(=O)OCC2=C[C@H]3[C@@H]4C(C)(C)[C@]4(OC(C)=O)[C@H](OC(=O)Cc4ccccc4)[C@@H](C)[C@]3(O)[C@@H]3C=C(C)C(=O)[C@@]3(O)C2)ccc1O	x	x	x	x	x	-20%[60.1 µM]
CC12C=CC(=O)C=C1CCC1C2=CCC2(C)C1CC[C@@H]2C(=O)CN1CCN(c2cc(N3CCCC3)nc(N3CCCC3)n2)CC1 (stereo partly specified)	x	x	x	x	x	-15%[60.1 µM]
CCN(CC)P(=O)(NC(=O)C(Cl)(Cl)Cl)N(CC)CC.[Cl-].[Cl-].[Cl-].[Nd+3]	u	-10	15	u	u	79µM*	TbPGK inh=u
C=CCC1C(=O)NC(=S)NC1=O	49%	-63*	-4	1%	7%	-2%
O=C1C(I)=CC(=C(c2cc(I)c(O)c(I)c2)c2ccccc2C(=O)O)C=C1I	x	x	-2	x	x	u
CN1C(=O)/C(=C\c2ccc(Br)s2)C(=O)NC1=S	u	-77*	-17	u	u	-29%
C[N+](C)(C)CCCl	x	x	x	x	x	9%[60.1 µM]
O=c1[nH]c(=S)[nH]c(O)c1N=Nc1cc(S(=O)(=O)Nc2ccc(Cl)cc2)ccc1Cl	u	-59*	3	79µM*	x	-25%
O=c1cc(OCc2ccccc2)cc[nH]1	53%	-7	-1	-19%	x	4%	BAZ2B inh=2.2*;BAZ2B bead ctr=10µM*
CN1C(=O)NC(=O)/C(=C\c2ccc([N+](=O)[O-])o2)C1=O	2.5µM*	-102*	-21	2.2µM*	100µM*	14µM*	TbPGK inh=1.8µM*
CCOc1ccc(N2C(=O)/C(=C/c3ccco3)C(=O)NC2=S)cc1	-96%	-82*	-81*	-101%	13µM*	1.6µM*
CCN(CC)C(=O)c1ccc2c(c1)C1C=CCC1C(C(=O)O)N2 (stereo unspecified)	13µM*	u	-26	4µM*	35µM*	u	TbPGK inh=u
SMILES	Pol iota inh	PI5P4Ka inh	PI4K2A inh	Pol eta inh	Pol beta inh-1	Pol kappa inh	others
Cc1ccccc1N1C(=O)NC(=O)/C(=C\c2cc(Br)c(N3CCOCC3)o2)C1=O	u	-75*	-21	3%	37%	-24%
COc1cccc(N=Nc2c(O)[nH]c(=S)[nH]c2=O)c1	u	u	-1	-10%	1%	0%
CN1CCC(N(Cc2ccccc2)c2ccccc2)CC1	x	x	0	x	x	x
O=C1NC(=O)N(CCC2=CCCCC2)C(=O)/C1=C/c1ccc(O)cc1	-20%	u	-27	-25%	2%	-3%
C=C(C)C(=O)Nc1cccc(C2=NOC3(C2)C[C@H](C(N)=O)N(C(=O)CC)C3)c1 (stereo partly specified)	u	-17	-14	11µM*	3.5µM*	79µM*	Pol beta inh-2=8.9*;Klenow counter=-17;HIV RT inh=1;BAZ2B inh=7.1*;BAZ2B bead ctr=-3%
CCCCn1c(NS(=O)(=O)c2ccccc2)c(C(=O)OCC)c2nc3ccccc3nc21	34%	-4	-1	u	-13%	-18%
O=C1NC(=S)N(c2ccccc2F)C(=O)/C1=C\c1cccs1	u	-91*	-9	-3%	5%	-10%
CCCCCC[C@H]1C(=O)O[C@H](C)[C@H](NC(=O)c2cccc(NC=O)c2O)C(=O)O[C@@H](C)[C@@H]1OC(=O)CC(C)C	x	x	x	x	x	-13%[19.4 µM]

Screens: PubChem, National Center for Advancing Translational Sciences (NCATS)
